The subject of assay [1] is Wnt5a (protein binding on small-molecule microarray). Briefly: small molecules binding Wnt5a protein – biophysical, small-molecule microarray, 635/667 nm fluorescence, primary screen (AID 1142).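 Note: fluorescence read at 667 nm with signal to noise per printed feature.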 To be noted: 635 nm fluorescence, higher = more signal.
Assay [2] in a line: ATP-based viability of Huh7 replicon cells – cell-based, CellTiter-Glo luminescence, basal, 48 h, cytotoxicity control for HCV replication inhibitor project, primary screen (AID 1143).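 Note: Huh7 hepatoma cells carrying a hepatitis C replication reporter with no stimulus; test concentration not given here.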 To be noted: higher = more signal, called active from +8 up or from −8 down. (In antiviral work, replicon cells carry a viral genome segment that copies itself.)
Assay [3] in a line: Pseudomonas biofilm growth suppression – PAO1 strain, BacTiter-Glo luminescence, LB-PBS, primary screen (AID 1144). The note with it: P. aeruginosa PAO1 biofilm, 12 h, higher = more signal.
Assay [4] is described as follows: basal CRE-LacZ reporter activity in PC12 – cell-based, unstimulated, primary screen (AID 1145). To be noted: no forskolin, luminescence, 4.5 h, higher = more signal, called active from +8 up or from −8 down.
A short description of assay [5]: forskolin-driven CRE-LacZ activity in PC12 – cell-based, CRE-LacZ reporter, forskolin-stimulated, primary screen (AID 1146).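 Note: PC12 cells with 6xCRE LacZ reporter stimulated by forskolin 10 µM; beta-galactosidase reporter signal reflecting CREB driven transcription.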 To be noted: luminescence, 4.5 h, higher = more signal, called active from +8 up or from −8 down.
Assay [6] deals with Streptavidin (Streptomyces avidinii) (UniProt P22629). Kind of assay: compounds binding control protein streptavidin – biophysical, small-molecule microarray, 635/667 nm fluorescence, artefact control for SMM compound annotation, primary screen (AID 1147).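 Note: signal reflects streptavidin binding to arrayed compounds as a control protein.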 The note with it: higher = more signal.
Sequence of Streptavidin (Streptomyces avidinii) (P22629 whole entry, looked up): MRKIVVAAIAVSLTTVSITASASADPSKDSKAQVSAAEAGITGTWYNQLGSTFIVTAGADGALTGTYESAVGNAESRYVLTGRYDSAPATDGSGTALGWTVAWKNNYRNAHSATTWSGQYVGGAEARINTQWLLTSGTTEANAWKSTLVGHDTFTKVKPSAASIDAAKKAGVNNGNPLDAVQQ
Assay [7] can be described thus: probe aInhba binding on compound microarray – biochemical, small-molecule microarray, 635/667 nm fluorescence, primary screen (AID 1148).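 Note: score merges 667nm spot fluorescence with signal-to-noise for antibody binding to printed compounds.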 The note with it: higher = more signal.
The target in assay [8] is Torsin-1A (Homo sapiens) (UniProt O14656). Briefly: TOR1A wild-type binding on microarray – cell lysate, small-molecule microarray, lysate, 635/667 nm, primary screen (AID 1149). To be noted: COS7 hTOR1A-WT lysate, 635 nm fluorescence, higher = more signal.
Sequence of Torsin-1A (Homo sapiens) (O14656 whole entry, looked up): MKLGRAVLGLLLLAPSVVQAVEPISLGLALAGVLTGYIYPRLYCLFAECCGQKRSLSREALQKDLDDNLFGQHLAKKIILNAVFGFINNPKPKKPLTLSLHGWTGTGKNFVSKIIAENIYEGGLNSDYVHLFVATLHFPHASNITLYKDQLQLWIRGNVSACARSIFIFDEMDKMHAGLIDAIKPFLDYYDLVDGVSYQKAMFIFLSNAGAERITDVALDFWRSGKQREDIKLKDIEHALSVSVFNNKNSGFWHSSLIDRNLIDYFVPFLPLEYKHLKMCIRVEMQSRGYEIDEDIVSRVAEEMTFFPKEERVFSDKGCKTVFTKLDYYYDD
For assay [9] the target is unchanged. Kind of assay: torsin A mutant lysate binding on microarrays – cell lysate, small-molecule microarray, COS7 lysate, 635/667 nm fluorescence, primary screen (AID 1150).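 Note: score pools 667 nm emission and signal to noise measuring lysate protein binding.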 To be noted: COS7 hTOR1A mutant lysate, 635 nm fluorescence, higher = more signal.
The subject of assay [10] is Sonic hedgehog protein (Shh). Briefly: Sonic hedgehog microarray binding compounds – biochemical, small-molecule microarray, 635/667 nm fluorescence, primary screen (AID 1151).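 Note: Shh protein binding to compounds spotted on small-molecule microarray slides; score combines spot fluorescence intensity with signal-to-noise across triplicate slides.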 The note with it: 635 nm fluorescence, higher = more signal.
A short description of assay [11]: optical density shifts of acrAB sulA E. coli – strain DRC41, OD650, 48 h, E. coli filamentation inducer project, primary screen (AID 1152).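 Note: E. coli MC1000 strain DRC41 lacking acrAB efflux pump and sulA.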 To be noted: higher = more signal, called active from +8 up or from −8 down.
Assay [12] is described as follows: probe aLefty1 binding on compound microarray – biochemical, small-molecule microarray, 635/667 nm fluorescence, primary screen (AID 1153).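 Note: score merges spot fluorescence with signal-to-noise ratio from the scanned slide images.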 To be noted: higher = more signal.
The nature of assay [13]: plasmodial surface anion channel blockers, osmotic lysis – cell-based, P. falciparum Indochina, OD700, 1 h, primary screen (AID 1154). To be noted: P. falciparum Indochina infected RBC osmotic lysis, higher = more signal, called active from +8 up or from −8 down.
The nature of assay [14]: plasmodial surface anion channel blockers, osmotic lysis – cell-based, P. falciparum Indochina, OD700, 2 h, primary screen (AID 1155).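 Note: lysis reports solute entry through the parasite surface anion channel PSAC.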 The note with it: P. falciparum Indochina infected erythrocytes, higher = more signal, called active from +8 up or from −8 down.
Assay [15] in a line: changes in parasitized red cell lysis, either direction – P. falciparum Indochina, OD700, 3 h, PSAC antagonist project, primary screen (AID 1156). To be noted: P. falciparum-infected erythrocytes, osmotic lysis, higher = more signal, called active from +8 up or from −8 down.
A short description of assay [16]: plasmodial surface anion channel blockers, osmotic lysis – cell-based, P. falciparum Indochina, OD700, 18 h, primary screen (AID 1157). The note with it: P. falciparum Indochina infected erythrocytes, osmotic lysis OD700, 18 h; higher = more signal, called active from +8 up or from −8 down.
Assay [17] in a line: S6 kinase pathway phospho-S6 level changes – cell-based, A549, cytoblot, luminescence, serum-stimulated, primary screen (AID 1158).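 Note: serum-stimulated A549 lung adenocarcinoma cells; signal is phosphorylated S6 detected by cytoblot immunostaining with HRP secondary.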 To be noted: 5 h, higher = more signal.
For assay [18], the target named is NADPH oxidase 2 (Homo sapiens) (UniProt P04839). Briefly: compounds shifting NOX2 Amplex Red fluorescence – cell-based, HEK293-NOX2, PMA-stimulated, NOX inhibitor project, primary screen (AID 1159). Note: test concentration not given here. The note with it: 45 min, higher = more signal, called active from +8 up or from −8 down.
Sequence of NADPH oxidase 2 (Homo sapiens) (P04839 whole entry, looked up): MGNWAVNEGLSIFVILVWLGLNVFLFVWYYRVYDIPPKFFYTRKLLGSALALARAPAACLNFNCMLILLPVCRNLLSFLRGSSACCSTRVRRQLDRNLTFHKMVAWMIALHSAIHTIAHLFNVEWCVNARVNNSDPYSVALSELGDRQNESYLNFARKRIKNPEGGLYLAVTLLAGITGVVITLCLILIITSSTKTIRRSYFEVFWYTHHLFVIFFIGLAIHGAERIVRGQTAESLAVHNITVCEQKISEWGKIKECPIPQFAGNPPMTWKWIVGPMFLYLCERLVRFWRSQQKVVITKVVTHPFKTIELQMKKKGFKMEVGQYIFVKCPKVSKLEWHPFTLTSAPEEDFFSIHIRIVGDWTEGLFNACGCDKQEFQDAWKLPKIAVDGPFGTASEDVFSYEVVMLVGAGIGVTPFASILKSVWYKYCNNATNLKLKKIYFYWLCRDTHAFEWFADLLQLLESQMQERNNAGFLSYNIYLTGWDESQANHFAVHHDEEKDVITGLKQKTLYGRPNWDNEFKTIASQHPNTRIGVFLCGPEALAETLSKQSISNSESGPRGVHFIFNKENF
Assay [19] addresses NADPH oxidase 4 (Homo sapiens) (UniProt Q9NPH5). Kind of assay: compounds shifting NOX4 Amplex Red fluorescence – cell-based, HEK293-NOX4, tetracycline-induced, NOX inhibitor project, primary screen (AID 1160). To be noted: HEK293-NOX4, Amplex Red H2O2 fluorescence, 45 min; higher = more signal, called active from +8 up or from −8 down.
Assay [20] concerns the target NADPH oxidase 5 (Homo sapiens) (UniProt Q96PH1). Briefly: compounds shifting NOX5 Amplex Red fluorescence – cell-based, HEK293-NOX5, NOX inhibitor project, primary screen (AID 1161). The note with it: HEK293-NOX5, ionomycin, 45 min, higher = more signal.

Structures are written as SMILES. Activity calls are given as the source filed them. Unless noted, the rule behind the calls is not given here.

Sequence of NADPH oxidase 5 (Homo sapiens) (Q96PH1 whole entry, looked up): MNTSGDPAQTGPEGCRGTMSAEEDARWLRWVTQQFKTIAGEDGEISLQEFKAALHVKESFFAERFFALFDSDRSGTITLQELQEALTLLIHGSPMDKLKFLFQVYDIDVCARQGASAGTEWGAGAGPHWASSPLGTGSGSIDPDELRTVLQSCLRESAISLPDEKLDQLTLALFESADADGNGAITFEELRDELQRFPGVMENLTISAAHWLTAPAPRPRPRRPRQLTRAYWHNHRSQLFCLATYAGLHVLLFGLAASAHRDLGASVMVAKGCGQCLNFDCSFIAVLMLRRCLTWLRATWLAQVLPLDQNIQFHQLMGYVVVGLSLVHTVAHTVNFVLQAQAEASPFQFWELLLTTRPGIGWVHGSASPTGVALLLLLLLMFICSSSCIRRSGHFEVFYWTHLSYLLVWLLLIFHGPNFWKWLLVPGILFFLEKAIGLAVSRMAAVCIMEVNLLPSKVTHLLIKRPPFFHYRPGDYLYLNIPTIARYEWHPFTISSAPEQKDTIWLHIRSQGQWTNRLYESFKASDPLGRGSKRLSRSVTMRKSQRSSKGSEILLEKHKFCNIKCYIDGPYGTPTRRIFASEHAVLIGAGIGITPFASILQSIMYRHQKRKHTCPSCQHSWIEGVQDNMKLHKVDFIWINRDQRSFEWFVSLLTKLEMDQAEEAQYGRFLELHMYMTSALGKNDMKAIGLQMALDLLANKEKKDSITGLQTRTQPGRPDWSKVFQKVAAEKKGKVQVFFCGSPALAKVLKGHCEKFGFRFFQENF
Sequence of NADPH oxidase 4 (Homo sapiens) (Q9NPH5 whole entry, looked up): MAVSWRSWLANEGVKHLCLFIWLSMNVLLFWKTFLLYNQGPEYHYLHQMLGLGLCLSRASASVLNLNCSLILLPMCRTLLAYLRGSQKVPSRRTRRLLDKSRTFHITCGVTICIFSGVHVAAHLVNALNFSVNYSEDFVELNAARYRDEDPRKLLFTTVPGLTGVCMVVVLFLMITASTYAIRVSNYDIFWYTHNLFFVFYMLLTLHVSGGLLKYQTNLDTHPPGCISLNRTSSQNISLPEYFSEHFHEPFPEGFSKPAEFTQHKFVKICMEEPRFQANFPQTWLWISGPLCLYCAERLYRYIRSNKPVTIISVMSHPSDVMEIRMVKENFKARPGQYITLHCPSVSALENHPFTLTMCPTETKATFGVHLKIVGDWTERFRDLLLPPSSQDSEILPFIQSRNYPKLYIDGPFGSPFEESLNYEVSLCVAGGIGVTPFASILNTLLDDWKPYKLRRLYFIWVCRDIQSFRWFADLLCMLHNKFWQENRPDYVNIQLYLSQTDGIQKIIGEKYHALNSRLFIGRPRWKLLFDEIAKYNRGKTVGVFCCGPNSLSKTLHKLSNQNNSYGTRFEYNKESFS

Regarding `CC(CO)N1C(=O)[C@@H]2C3C(=O)OCCC/C=C\[C@H]3OC23C=CCN(C(C)(C)C)C(=O)[C@@H]13` (stereo not given in full), the composite z-score in [1] was -0.221; in assay [6], -0.221; in [7] it was -0.128; in [8] it was 1.17; in assay [9], 2.21; in assay [10], 0.777. Moreover, the composite z-score in assay [12] was -0.0984. Further, the z-score in assay [2] was 0.559 (inactive); in [3] it was -0.818 (inactive); in assay [4], -0.488 (inactive); in [5], 0.636 (inactive); in assay [11], 0.458 (inactive); in assay [13], 0.943 (inactive). The z-score in assay [14] is 0.752 (inactive); in assay [15] it was 2.51 (inactive); in [16], 0.477 (inactive); in assay [17], -0.0054; in assay [18], 0.89 (inactive); in [19], -0.437 (inactive). For the same compound, in [20], the z-score amounted to 0.886.
As to `COCCOC(=O)N1C(=O)[C@@]2(c3cc(C#Cc4ccc(OC)cc4)ccc31)[C@H](c1ccc(O)cc1)N1[C@H](c3ccccc3)[C@H](c3ccccc3)OC(=O)[C@H]1[C@@H]2C(=O)N1CCc2cc(OC)c(OC)cc2C1`, the composite z-score in assay [1] came to 0.164; in assay [6], 1.25; in assay [7], 0.0317; in assay [8], 0.807; in [9], 0.964; in assay [10], 0.643. The compound further had a composite z-score in [12] of 0.134. In addition, the z-score in [2] was -1.93 (inactive); in assay [3] it was -1.57 (inactive); in [4], -1.42 (inactive); in assay [5], -0.397 (inactive); in [11], 0.892 (inactive); in assay [13] it was 1.92 (inactive). In addition, the z-score is 1.19 (inactive) in assay [14]; 0.401 (inactive) in assay [15]; 0.827 (inactive) in assay [16]; 0.035 in [17]; 0.478 (inactive) in [18]; 0.398 (inactive) in assay [19]. In addition, in assay [20], the z-score is 1.08.
Regarding `O=C1C[C@@](C(=O)NCC(F)(F)F)(c2ccc([N+](=O)[O-])cc2)[C@@H](c2ccc(CO)cc2I)N1C1CCCCC1`, the composite z-score in assay [1] was 0.318; in assay [6], 0.514; in [7] it was -0.0421; in [8], 0.281; in [9], 0.35; in assay [10], 0.491. Moreover, in [12], the composite z-score stood at 0.165. Moreover, the z-score in assay [2] was -4.26 (inactive); in [3], -0.148 (inactive); in assay [4], 0.558 (inactive); in assay [5] it was -0.503 (inactive); in [11], -0.629 (inactive); in assay [13], 16.9 (active). In addition, the z-score in [14] was 1.79 (inactive); in [15] it was 2.56 (inactive); in assay [16] it was 0.599 (inactive); in [17], -0.417; in assay [18], 0.979 (inactive); in [19], -0.0876 (inactive). In addition, the z-score in [20] came out at 0.612.
In the case of `NC(=O)NCC#Cc1ccc2c(c1)[C@]1(C(=O)N2)[C@H](c2ccccc2OCCO)N2[C@H](c3ccccc3)[C@H](c3ccccc3)OC(=O)[C@H]2[C@@H]1C(=O)Nc1nc2ccccc2s1`, the composite z-score was -0.0307 in assay [1]; 0.441 in assay [6]; 0.0314 in assay [7]; -0.671 in assay [8]; 0.0313 in assay [9]; 0.812 in assay [10]. In assay [12], this compound showed a composite z-score of 0.0692. Also, the z-score in assay [2] is 0.0402 (inactive); in assay [3], -1.39 (inactive); in [4] it was -0.0784 (inactive); in [5], 0.335 (inactive); in assay [11], 0.726 (inactive); in assay [13], 1.19 (inactive). Besides, the z-score in [14] was 1.36 (inactive); in [15], -5.62 (inactive); in assay [16], 1.28 (inactive); in assay [17], -0.0906; in assay [18], 1.95 (inactive); in assay [19], 1.32 (inactive). Besides, the z-score in [20] is 0.883.
Consider `CCC[C@@H]1C[C@@]1(CCC)[C@@H](NC(=O)c1ccccc1)c1cccc(Cl)c1`, for which the composite z-score in assay [1] is 2.05; in [6], 2.17; in assay [7] it was 1.32; in assay [8], 0.0875; in [9], 0.512; in assay [10], -1.33. In addition, the composite z-score in assay [12] stood at 2.15. Moreover, the z-score in assay [2] was -0.246 (inactive); in assay [3], 0.0208 (inactive); in assay [4], 0.776 (inactive); in assay [5] it was 0.485 (inactive); in [11] it was -1 (inactive); in assay [13], 0.534 (inactive). Further, the z-score in [14] was 0.364 (inactive); in assay [15], 0.277 (inactive); in assay [16] it was 0.839 (inactive); in assay [17], -0.841; in assay [18], 0.46 (inactive); in assay [19], -0.107 (inactive). In addition, the z-score in assay [20] was determined as 0.328.
For the compound `CC(C)NC(=O)[C@@]1(C)c2ccccc2C(=O)N(Cc2cc(C(F)(F)F)cc(C(F)(F)F)c2)[C@H]1c1ccc(CO)cc1`, the composite z-score in assay [1] is -0.533; in assay [6] it was -0.417; in assay [7], -0.269; in assay [8], -0.979; in assay [9], -0.723; in assay [10] it was -0.328. For the same compound, in assay [12], the composite z-score is 0.0328. Besides, the z-score in [2] is -3.78 (inactive); in assay [3] it was 1.03 (inactive); in assay [4], 0.648 (inactive); in assay [5], -0.405 (inactive); in assay [11], -0.204 (inactive); in assay [13], 11.8 (active). Further, the z-score in assay [14] is 1.66 (inactive); in assay [15], 1.35 (inactive); in assay [16] it was 0.377 (inactive); in assay [17] it was 0.401; in [18], -1.13 (inactive); in [19], 0.154 (inactive). Moreover, the z-score in [20] came to 0.685.
`CC(=O)NCCCC[C@@H]1NC(=O)[C@H]2C[C@@H](C(=O)NCCCCCCNC(=O)CS)[C@@H](c3ccc(O)cc3)N2C1=O`: the composite z-score is 0.151 in assay [1]; -1.22 in assay [6]; 0.0074 in [7]; 0.365 in [8]; 2.14 in assay [9]; 1.22 in assay [10]. This compound had a composite z-score in [12] of 0.132. The z-score in [2] is -0.133 (inactive); in assay [3], -0.619 (inactive); in assay [4] it was -0.528 (inactive); in assay [5], 0.14 (inactive); in assay [11], 0.0783 (inactive); in assay [13], 4.2 (inactive). Also, the z-score in [14] was 0.507 (inactive); in assay [15], 3.45 (inactive); in [16], 0.301 (inactive); in assay [17], -0.371; in [18], 0.294 (inactive); in assay [19], -0.187 (inactive). Also, the z-score in assay [20] came to 0.673.
Take `C=CCOC(=O)[C@H]1[C@@H]2C(=O)O[C@@H](c3ccccc3)[C@@H](c3ccccc3)N2[C@@H](c2ccc(OCCOC(=O)[C@H]3C[C@H]4C(=O)N[C@@H](CCCC[N+](C)(C)C)C(=O)N4[C@H]3c3ccc(O)cc3)cc2)[C@]12C(=O)Nc1ccc(I)cc12`: the composite z-score in assay [1] is 0.232; in [6], 0.134; in assay [7] it was 0.0759; in [8], 1.39; in assay [9], -0.243; in [10], 2.22. In assay [12], this compound came in with a composite z-score of 0.275. For the same compound, the z-score in assay [2] is -0.326 (inactive); in [3], -0.615 (inactive); in assay [4], 0.415 (inactive); in assay [5], -0.226 (inactive); in assay [11], -0.535 (inactive); in assay [13], 3.9 (inactive). Besides, the z-score in [14] is 1.69 (inactive); in [15] it was -3.16 (inactive); in assay [16] it was 0.278 (inactive); in [17], -0.519; in assay [18] it was 0.595 (inactive); in [19], 0.72 (inactive). For the same compound, the z-score in [20] came out at 0.895.

The values above are taken from PubChem BioAssay.
